# Screens: PubChem BioAssay, National Center for Advancing Translational Sciences (NCATS)
# An excerpt weighted towards active compounds, which were near 9.9% of everything screened.
# KB-V1 MDR tox – kills drug-selected multidrug resistant KB-V1 cells; KB-V1 MDR cells viability, CellTiter-Glo, 72 h; Potency, µM (top dose mostly 46.1 µM), actives largely listed as cytotoxic; hit rate 3.4% among 400,000; AID 1347076; further: potency means the concentration at half of the fitted maximal effect; on the % scale 0 is the no-effect control and ±100 the full control effect; nearly all actives have a fitted effect of over 60% in size
#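 Cytotoxicity toward P-gp-expressing KB-V1 cells was determined as loss of CellTiter-Glo luminescence after 72 h at 37 degrees C. Compounds were tested in quantitative HTS format across a concentration range, with curves fitted to normalized data.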
# IL1B secr inh – inflammasome signaling inhibition, IL-1 beta readout; THP-1 LPS/ATP IL-1B secretion, AlphaLISA, 16 h; hits give low values; hit rate 4.7% among 360,000; activity change, % at 57.5 µM; AID 743279; in the data active means activity change below about -50%; inconclusive means mostly about -30% to -49%; further: on the % scale 0 is the no-effect control and ±100 the full control effect
#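 Secreted IL-1B measured by AlphaLISA bead assay after 16 h compound exposure of THP-1 cells; compounds (final up to 57.5 uM) added 1 h before LPS (250 ng/mL) and ATP (1.25 mM) stimulation; lower signal means less secretion.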
# SW480 rerep – DNA re-replication induction in SW480 cells | SW480 DNA re-replication, Hoechst DNA content imaging, 48 h | Potency, µM (highest dose often 46.1 µM), inactives show top-dose re-replication activation, actives largely listed as activators | hit rate 1.8% among 340,000 | AID 624297; further: potency means the concentration at half of the fitted maximal effect; % of control where 0% means no effect; nearly all actives have a fitted effect of over 55% in size
#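 250 cells/well; 23 nL cpd via pin tool; 48 hr, 37 C, 5% CO2; Hoechst 40 min; imager read of total nuclear intensity, ex 405/em 500-530 nm.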
# KB-3-1 tox – KB-3-1 parental cell cytotoxicity | KB-3-1 viability, CellTiter-Glo ATP luminescence, 72 h | Potency, µM (titrated, usually from 46.1 µM), actives largely listed as cytotoxic | hit rate 1.4% among 400,000; further: potency means the concentration at half of the fitted maximal effect; on the % scale 0 is the no-effect control and ±100 the full control effect; nearly all actives have a fitted effect of over 60% in size
#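 KB-3-1 cells, DMEM (no phenol red) + 10% FBS; compound by pin transfer, 72 h, 37 °C. Readout: CellTiter-Glo luminescence after 10 min. Data normalized, curve-fitted.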
# MCF10A rereplic – inducers of DNA re-replication in MCF 10A breast cells; MCF 10A DNA re-replication, Hoechst nuclear intensity, 48 h; Potency, µM (highest dose often 46.1 µM), for inactives: top-dose activity, positive = re-replication, most hits filed as activators; hit rate 2.9% among 350,000; further: potency means the concentration at half of the fitted maximal effect; % of control where 0% means no effect; nearly all actives have a fitted effect of over 50% in size
# Numbers without * were called inactive; i = inactive; ? = inconclusive; / = no result shown; [ ] = dose if it differs, or a comment. Unless noted, the call rests on the fitted dose curve; in most records, active means well fitted curve in the direction sought with a large enough effect; inconclusive means small, poorly fitted or top-dose-only effect, or another doubt; inactive means no such curve, though single readings can be large; an effect the other way counts as inactive or inconclusive.
SMILES,KB-V1 MDR tox,IL1B secr inh,SW480 rerep,KB-3-1 tox,MCF10A rereplic
O=C(Cc1nnc(NC(=O)Nc2ccccc2F)s1)NCc1ccccc1,i,/,-52%,i,-12%
CC(=O)c1c(C)[nH]c(C(=O)COC(=O)CNS(=O)(=O)c2ccccc2)c1C,i,3,-6%,i,21%
COc1ccc(C2NC(=O)c3ccccc3N2)c(OC)c1OC (stereo unspecified),?,21,/,?,/
CCCCc1c(-c2ccccc2OC)ncn1Cc1cccc(-c2ccccc2)c1,15µM*,-98*,/,?,/
Brc1ccc(CN2CCN(c3ccccn3)CC2)s1,i,-83*,-1%,i,7%
Cc1cc(-c2ccc(S(=O)(=O)NCc3ccccc3Cl)s2)on1,i,/,/,i,/
COC(=O)Nc1sc2c(c1C(=O)NC1CC1)CCCCCC2,23µM*,4,-6%,i,?
O=C1/C(=C/c2ccc(N3CCCC3)cc2)NC(=S)N1C1CC1,i,-77*,-3%,i,-5%
CNC(=O)c1ccsc1NC(=O)c1ccc2c(c1)CCCC2,?,-55*,26%,i,?
CC(=O)c1sc(Nc2cccc3ccccc23)nc1C,i,6,-20%,i,?
O=C(O)CCn1cc(C2CC(c3ccccc3)=NN2c2ccccc2)c(-c2ccccc2)n1 (stereo unspecified),i,10,23µM*,i,12µM*
CCC(CC)C(=O)N1N=C(c2ccc(NS(C)(=O)=O)cc2)CC1c1ccc(C)cc1 (stereo unspecified),18µM*,-12,-11%,i,4%
Clc1cccc(-c2nc(NCc3cccnc3)c3ccccc3n2)c1,15µM*,-58*,15%,i,?
Cc1cc(C)c(C(=O)/C=C/c2cccc3ccccc23)c(=O)[nH]1,8.2µM*,-85*,23µM*,6.5µM*,16µM*
CCCC(=O)N1CCN(c2ccc(NC(=O)c3cc4ccccc4o3)cc2)CC1,i,-56*,-4%,i,27%
CCOc1ccc(C2c3c(-c4ccccc4O)n[nH]c3C(=O)N2Cc2ccncc2)cc1 (stereo unspecified),i,/,/,?,/
O=[N+]([O-])c1ccc(OC(F)F)c(/C=N/n2cnnc2)c1,?,32,3.3µM*,?,0%
CCCC(C)c1nnc(NC(=O)C2CCCO2)s1 (stereo unspecified),i,15,21µM*,i,5.2µM*
Cc1ccc(C)c2[nH]c(=O)c(C(c3nnnn3C(C)(C)C)N3CC=C(c4ccc(F)cc4)CC3)cc12 (stereo unspecified),?,-15,0.16µM*,i,?
S=C(Nc1ccccc1Cl)N(CCCN1CCOCC1)Cc1ccco1,21µM*,9,-3%,i,4%
CCCCCNc1nc(N2CCCC2)c2c(c1C#N)CCN(C)C2,23µM*,-51*,?,?,11µM*
Cc1ccc(-c2cc(-c3ccccc3)nc(N/N=C/c3cccnc3)n2)cc1,?,-18,?,i,9.2µM*
c1coc(-c2nc(N=C3N=c4ccccc4=N3)[nH]c2-c2ccco2)c1,i,25,/,i,/
COc1ccc2nc(SCC(C)=O)c(C#N)cc2c1,i,-8,-6%,i,4%
Cc1c(C(=O)NCc2cccc(C(F)(F)F)c2)sc(=O)n1Cc1cccc(F)c1,15µM*,-62*,/,?,/
SMILES,KB-V1 MDR tox,IL1B secr inh,SW480 rerep,KB-3-1 tox,MCF10A rereplic
COc1ccc(CNC(=O)c2c(O)c3cccc4c3n(c2=O)CCC4)cc1,15µM*,11,-54%,i,0%
Cc1ccc(C2=NOC(C)(c3sc(-c4ccc(Cl)cc4)nc3C)C2)cc1 (stereo unspecified),i,-23,-36%[9.22 µM],i,1%
COC(=O)[C@]12CCCCC=C1N(Cc1cccc3ccccc13)C(=O)[C@H](CC(=O)NCC1CCCCC1)C2,?,-15,/,i,/
Cc1ccc(-n2nc3c(=O)n(C(C)C(=O)NCc4ccc(Cl)cc4)nc(C)c3c2C)cc1 (stereo unspecified),i,0,-1%,8.2µM*,0%
O=S(=O)(c1ccc(Oc2ncnc3scc(-c4ccccc4)c23)cc1)N1CCOCC1,?,-10,10%,?,21µM*
COc1cc(OC)cc(-n2nnnc2SCC(=O)N2CCCC2)c1,i,6,-2%,i,14%
O=C(CCCCC(=O)Nc1ccccc1Cl)Nc1ccccc1Cl,i,-8,2.9µM*,i,-1%
Cc1ccc(C(=O)c2c3ccc(C(F)(F)F)cc3[n+]([O-])n2CCCN)cc1,i,-53*,17%,i,-6%
COc1cccc(/C=N/NC(=O)NC2CCCCC2)c1O,i,?,3%,i,-1%
COc1cc(-c2nc3ccc(C)cn3c2Nc2ccc3c(c2)OCCO3)ccc1O,i,?,8%,i,21µM*
CC(C)CC(N)c1csc(Nc2cnccn2)n1 (stereo unspecified),i,-16,/,i,/
COc1cc(/C=C/C(=O)OCC(=O)N2CCC(Cc3ccccc3)CC2)ccc1O,i,-70*,-7%,i,27%
c1ccc2c(c1)COC(CNC1CCCCC1)OC2,i,-3,108%,i,6%
COc1ccccc1CNC(=O)c1ccc2nc(CCc3ccccc3)oc2c1,i,/,/,i,/
Cc1csc2c(NCCCN3CCOCC3)ncnc12,i,21,-20%,i,4%
Cc1ccc(OCC(=O)N(C)CC(=O)Nc2ccc(F)c(F)c2F)cc1,i,-65*,?,i,2%
Cc1cccc(NC(=O)CSc2ncnc3sc(C)c(C)c23)n1,/,-3,1%,/,-20%
COC(=O)c1ccc(-n2c(/C=C\c3cccc(Br)c3)nc3ccccc3c2=O)cc1,?,/,/,13µM*,/
CN1CC=C2C(C#N)=C(N)C(C#N)(C#N)C(CCc3ccccc3)C2C1 (stereo unspecified),18µM*,7,5%,i,17%
COCCCNc1nc2c(c(=O)n(Cc3ccccc3)c(=O)n2C)n1C,i,/,/,i,/
CCc1cc(=O)n2c([nH]c3ccccc32)c1C#N,i,18,-2%,i,?
O=C(C[n+]1cccc(Br)c1)c1cccc([N+](=O)[O-])c1,i,/,/,i,/
COc1ccc(NC(=O)CSc2nnc(-c3cccs3)n2N)c(OC)c1,i,-8,-4%,i,1%
c1cnc2nc3c4ccccc4c4ccccc4c3nc2c1,i,?,23µM*,i,10µM*
CCOC(=O)c1sc(NC(=O)Nc2ccc(Cl)cc2)cc1C,?,-103*,1%,?,?
